TbPYK inhibitor: qHTS of Trypanosoma Brucei Inhibitors. pyruvate kinase (Trypanosoma brucei), Q57TT1. TbPYK enzyme, Kinase-Glo Plus ATP luminescence, 45 min. Potency, µM (highest dose often 76.8 µM), without a hit: top-dose activity, negative = inhibition, most hits filed as inhibitors. hit rate 0.12% among 410,000. AID 624173, 2012; also: potency is read from the fitted curve at half-maximal effect; % is scaled to controls: 0 for no effect and ±100 for the full control effect; nearly all actives have a fitted effect of over 50% in size
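In this concentration-response screen, enzyme-free wells defined baseline while DMSO plates tracked drift. Each reaction combined TbPYK, substrate, compound and 130 uM ADP for 45 min at room temperature. Kinase-Glo Plus luminescence gave the signal.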
LmPK inh: qHTS Assay for Inhibitors of Leishmania Mexicana Pyruvate Kinase (LmPK); purified LmPK, Kinase-Glo ATP luminescence, 1 h; AID 1721, 2009; Q27686; Potency, µM (highest dose often 57.5 µM), inactives show at the highest dose activity change, negative = inhibition, hits mostly inhibitors; hit rate 0.37% among 290,000; also: potency is read from the fitted curve at half-maximal effect; % is scaled to controls: 0 for no effect and ±100 for the full control effect
Target sequence (Q27686 whole entry, looked up): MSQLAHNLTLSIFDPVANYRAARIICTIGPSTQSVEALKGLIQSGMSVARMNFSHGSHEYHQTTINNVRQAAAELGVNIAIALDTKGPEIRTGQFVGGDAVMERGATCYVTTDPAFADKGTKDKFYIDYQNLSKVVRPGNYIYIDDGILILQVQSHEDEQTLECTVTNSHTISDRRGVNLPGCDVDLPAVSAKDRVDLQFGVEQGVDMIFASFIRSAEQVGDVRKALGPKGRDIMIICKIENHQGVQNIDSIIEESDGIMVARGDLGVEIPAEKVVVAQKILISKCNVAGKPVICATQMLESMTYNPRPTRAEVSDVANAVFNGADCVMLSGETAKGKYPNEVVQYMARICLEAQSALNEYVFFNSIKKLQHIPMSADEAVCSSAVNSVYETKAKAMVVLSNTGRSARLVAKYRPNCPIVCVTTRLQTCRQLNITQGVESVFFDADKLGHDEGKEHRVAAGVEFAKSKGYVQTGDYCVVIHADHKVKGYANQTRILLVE
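Purified LmPK (0.1 nM) converted ADP (0.1 mM) to ATP with PEP (0.5 mM) in imidazole buffer pH 7.2 with KCl and MgCl2, 1 h at room temperature. ATP was read by Kinase-Glo luminescence; data normalized to uninhibited and no-enzyme controls.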
Cycloheximide cs: Cycloheximide Counterscreen for Small Molecule Inhibitors of Shiga Toxin. cell reporter, cycloheximide protein synthesis inhibition counterscreen. max response, %. hit rate 12% among 300,000. AID 2314, 2010; in the data active = max response mostly above about 13%, no sharp cut-off; inactive = mostly below about 14%; also: read at 38.3 µM for the half of the compounds with a filed dose; 0% is about no effect
RE007 growth inh: qHTS Assay for Inhibitors of the HIV-1 protein Vpr; S. pombe RE007 Vpr strain, BacTiter-Glo ATP luminescence, 24 h; Potency, µM (top dose mostly 92.2 µM), inactives show at the top dose activity change, negative = less growth, most hits filed as inhibitors; hit rate 0.21% among 360,000; AID 651644, 2012; active = well fitted falling curve with a large enough effect; inconclusive = small, poorly fitted or top-dose-only effect; inactive = no such curve, though single readings can be large or run the other way; also: potency is read from the fitted curve at half-maximal effect; % is scaled to controls: 0 for no effect and ±100 for the full control effect; nearly all actives have a fitted effect of over 50% in size
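Fission yeast RE007 carrying one integrated HIV-1 vpr copy, seeded at OD 0.01 in PMG+AL medium with 23 nL pinned compound. Grown 24 h at 30 degrees; viability read by BacTiter-Glo luminescence after 5 min.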
Shiga inhibitor: A qHTS for Small Molecule Inhibitors of Shiga Toxin; Vero cells, Shiga toxin protein synthesis inhibition reporter; inhibition, % at 38.7 µM; hit rate 9.2% among 290,000; AID 2315, 2010; in the data active = inhibition mostly above about 28%, no sharp cut-off; inactive = mostly below about 43%; also: 0% is about no effect
Giardia FBPA inh: qHTS Assay for Inhibitors of Fructose-1,6-bisphosphate Aldolase from Giardia Lamblia; Potency, µM (series often up to 59.6 µM), for the others: at the top dose activity, negative = inhibition, usual class: inhibitors; purified Giardia FBPA; A8B2U2; hit rate 0.71% among 290,000; also: potency is read from the fitted curve at half-maximal effect; % is scaled to controls: 0 for no effect and ±100 for the full control effect; nearly all actives have a fitted effect of over 55% in size
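Giardia FBPA (40 nM reagent) was preincubated 10 min at RT with compound (up to 57.5 uM final), then substrate plus GAPDH/TPI/NAD/arsenate coupling system with diaphorase/resazurin was added; resorufin fluorescence (525/598 nm) was read after 20 min.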
Active calls of the source: *; ? = inconclusive; . = no result given; + = active, no number; [ ] = another dose, or the depositor's remark. The sample as a whole holds a higher share of hits than the screen did. Unless noted, calls follow the shape of the dose curve; as a rule, active = well fitted curve in the direction sought with a large enough effect; inconclusive = small, poorly fitted or top-dose-only effect, or another doubt; inactive = no such curve, though single readings can be large; an effect the other way counts as inactive or inconclusive.

SMILES	TbPYK inhibitor	LmPK inh	Cycloheximide cs	RE007 growth inh	Shiga inhibitor	Giardia FBPA inh
C/C(=N\O)c1ccc(N2C(=O)C3CC=C(Cl)CC3C2=O)cc1 (centres undefined)	3%	-1%	37*	2%	80*	2%
COc1ccc(-c2onc(C)c2C)cc1S(=O)(=O)N(C)Cc1ccccc1	4%	.	.	.	.	.
CCCCn1nc(C(=O)N[C@@H](CCSC)c2nc3ccccc3[nH]2)c2ccccc2c1=O	-11%	4%	-3	-5%	21	4%
O=C(NC1CC(=O)N(c2cccc(F)c2)C1)C1CC1 (centres undefined)	-11%	.	.	.	.	.
C[C@@H]1C[C@@H]([C@@H](C)CC2CC(=O)NC(=O)C2)C(=O)[C@@H](C)C1	.	.	-8	.	-16	3%
COc1ccc(C(=O)CCNc2ccc(F)cc2)cc1	2%	-1%	28*	-5%	82*	0%
CC(C)(C)c1ccc(OCCON2C(=O)CCC2=O)c(Cl)c1	-5%	10%	39*	-1%	63*	3%
CCOC(=O)CN1C(=O)c2cccnc2Oc2ccccc21	0%	.	.	.	.	.
O=C1N=C(N2CCN(c3ccccc3)CC2)SC1Cc1ccccc1 (centres undefined)	-3%	-1%	14*	-3%	32	4%
O=C(NCCNC(=O)c1ccc(Br)o1)c1ccc(Br)o1	-8%	4%	18	2%	7	2%
Cc1ccc(CS(=O)(=O)c2ncc(Cl)c(C(=O)Nc3ccc(OC(F)F)cc3)n2)cc1	-15%	3%	17*	-6%	27	.
O=C(NCc1ccc(Cl)cc1)c1ccc(COCC(F)(F)F)o1	0%	3%	-2	28%	12	0%
O=C(Cn1ncc(Cl)c(Cl)c1=O)N1CCOCC1	1%	1%	23*	5%	38*	4%
Cc1ccc(S(=O)(=O)N(C)c2ccc(C(=O)NCCc3ccccc3)cc2)cc1	4%	7%	32*	3%	62*	-1%
O=C(/C(N=Nc1cccc([N+](=O)[O-])c1)=C(/O)c1ccc(Br)cc1)C(F)(F)F	.	7%	22*	.	86*	6%
Cc1nn(C)c(=O)n1-c1ccc(Oc2ccccc2)cc1	3%	-4%	11*	8%	-7	1%
CC1CCC2C(C)C3C(CC4[C@@H]5CC=C6C[C@@H](O)CC[C@]6(C)C5CC[C@]34C)N2C1 (some centres undefined)	.	.	14	.	-5	3%
C/C(=N\Nc1cc(N2CCOCC2)ncn1)c1ccccc1	2%	2%	28*	7%	30*	12%
CCOc1ccc(NC(=O)N(C)CCc2c(C)nn(C)c2C)cc1	1%	.	.	.	.	.
COc1cc(OC)cc(-c2nnc3n2N=C(c2ccc(OC)cc2OC)CS3)c1	.	.	1	.	-7	1%
O=C1[C@H]2[C@H]3[C@H](O)[C@H](O)C/C(=N/OC[C@@H](O)COCc4ccco4)[C@H]3CC[C@@H]2C(=O)N1Cc1ccc2c(c1)OCO2	.	.	.	.	.	0%[12.9 µM]
O=C(O)c1cccc(N/N=C/c2ccc(-c3ccccc3)cc2)c1	-3%	-4%[11.5 µM]	67*	-7%	191*	3%
Clc1ccc2nc(Nc3ccccc3Cl)nc(-c3ccccc3)c2c1	4%	.	.	.	.	.
CC(OC(=O)c1cc2c(s1)CCCCC2)C(=O)NC(N)=O (centres undefined)	4%	0%	23*	15%	35	5%
O=C(Nc1ccon1)c1ccc2c(c1)OCO2	-8%	-8%	43*	2%	31*	1%
SMILES	TbPYK inhibitor	LmPK inh	Cycloheximide cs	RE007 growth inh	Shiga inhibitor	Giardia FBPA inh
O=C(NCc1ccc(Cl)cc1)C(=O)Nc1ccc(Br)cc1	0%	.	.	.	.	.
COc1ccc2c(c1)CC/C(=C\c1ccc(C)o1)C2=O	-12%	-6%	56*	17%	91*	-28%
CC(=O)c1ccc(N(C(=O)c2ccco2)C(C(=O)NC2CCCC2)c2cccs2)cc1 (centres undefined)	-6%	-2%	29*	-29%	26	.
Cc1cccc(NC(=O)CN2C(=O)CCn3nc(-c4cccn4C)cc32)c1C	-8%	.	.	.	.	.
COc1ncnc2sc(-c3ccccc3)cc12	?	13µM*	66*	?	82	4%
N#C/C(=C\c1ccc(N2CCCCC2)c([N+](=O)[O-])c1)c1nn(-c2ccccc2)c(N)c1C#N	-15%	3%	-2	.	-12	0%
O=C(Nc1cc2c(cc1C(=O)c1ccc(Br)cc1)OCCO2)c1ccc(Cl)cc1	1%	.	.	.	.	.
Cc1csc(SCC(=O)c2cc(C)n(Cc3cccs3)c2C)n1	2%	-7%	17*	5%	32*	-4%
O=C(Cn1cncn1)N/N=C/c1ccccc1O	1%	1%	9.9*	2%	34	18%
CCOC(=O)c1oc2cc(C)cc(C)c2c1C	-3%	-5%	-2	-19%	-1	3%
COc1ccc(-c2nnn(CC(=O)Nc3ccc4c(c3)OCCO4)n2)cc1OC	5%	.	.	12%	.	.
Cc1ccc(-c2ccccc2)n1-c1ccc(C(=O)O)cc1	-5%	-1%	15*	-28%	24	17%
CCCN(/C=N/c1sc2c(c1C#N)CCCCC2)CCC	1%	-4%	16	-17%	18	.
Clc1cccc(OCCN2CCOCC2)c1	0%	0%	-4	1%	8	?
CCC(CC)C(=O)Nc1cccc(-c2nc3ccccc3s2)c1	-6%	.	.	.	.	.
O=S(=O)(NCCc1csc2nc(-c3ccc(F)cc3)nn12)c1ccc2c(c1)OCCO2	3%	.	.	.	.	.
O=C(/C=C/Nc1ccc(OC(F)(F)F)cc1)C(F)(F)F	-4%	-1%	-3	10%	-12	-12%
O=C(Nc1ccccc1C(F)(F)F)c1cc(-c2cccc(O)c2)on1	-11%	0%	20*	15%	27	2%
O=C(Oc1cccc(NC(=O)c2cccs2)c1)c1cccc(S(=O)(=O)N2CCCC2)c1	1%	0%	14*	-14%	38	-5%
CCCCNc1n[n+](C)c(-c2cccc(C)c2)s1	.	1%	1	.	21	-7%
CN1C(=O)/C(=C/c2ccc(OCc3ccc(C(=O)O)cc3)c(Cl)c2)NC1=S	4%	-2%	1	-23%	2	?
CCOC(=O)CNC(=O)/C=C/c1ccc2c(c1)OCO2	5%	-1%	18*	9%	29	7%
COc1ccc(S(=O)(=O)NCCCC(=O)Nc2ccc(Sc3ccc(N)cc3)cc2)cc1	.	.	5	.	-6	-1%
CN(C)/N=C/c1ccc(OS(=O)(=O)c2ccccc2)cc1	2%	4%	47*	-3%	64*	-11%
O=C(O)c1ccc(N2Cc3ccccc3C2)cc1O	?	14µM*	29*	1%	56*	1%
CC(=O)c1ccc(OCc2cc(C(=O)N3CCC(c4ccncc4)CC3)no2)cc1	1%	1%	8	-7%	23	5%
FC(F)(F)c1ccc2c(c1)NCC1CCCN21 (centres undefined)	1%	-8%	17*	-21%	40	-13%
